Measurements: PubChem BioAssay (NCATS)
Where “and” joins values, the source holds several entries; their conditions need not be identical. Identical values can stand only once. Results filed as inconclusive are left out. Calls of active or inactive are those of the source. Unless noted, calls follow the shape of the full dose curve.

Tests used:
[1] = molecular target: Glucocorticoid receptor (Homo sapiens) (UniProt P04150); test: qHTS assay for small molecule agonists of glucocorticoid receptor signaling (AID 588532; active = well fitted curve in the direction sought with a large enough effect in the signal ratio, with a control signal flat; the % refers to the signal ratio;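 also: 100% = dexamethasone at 0.1 µM and 0% = DMSO only wells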); conditions: HeLa MMTV-bla, beta-lactamase ratio, agonist, 18 h; active compounds read high; percent of dexamethasone control, DMSO zero
Sequence of Glucocorticoid receptor (Homo sapiens) (P04150 whole entry, looked up): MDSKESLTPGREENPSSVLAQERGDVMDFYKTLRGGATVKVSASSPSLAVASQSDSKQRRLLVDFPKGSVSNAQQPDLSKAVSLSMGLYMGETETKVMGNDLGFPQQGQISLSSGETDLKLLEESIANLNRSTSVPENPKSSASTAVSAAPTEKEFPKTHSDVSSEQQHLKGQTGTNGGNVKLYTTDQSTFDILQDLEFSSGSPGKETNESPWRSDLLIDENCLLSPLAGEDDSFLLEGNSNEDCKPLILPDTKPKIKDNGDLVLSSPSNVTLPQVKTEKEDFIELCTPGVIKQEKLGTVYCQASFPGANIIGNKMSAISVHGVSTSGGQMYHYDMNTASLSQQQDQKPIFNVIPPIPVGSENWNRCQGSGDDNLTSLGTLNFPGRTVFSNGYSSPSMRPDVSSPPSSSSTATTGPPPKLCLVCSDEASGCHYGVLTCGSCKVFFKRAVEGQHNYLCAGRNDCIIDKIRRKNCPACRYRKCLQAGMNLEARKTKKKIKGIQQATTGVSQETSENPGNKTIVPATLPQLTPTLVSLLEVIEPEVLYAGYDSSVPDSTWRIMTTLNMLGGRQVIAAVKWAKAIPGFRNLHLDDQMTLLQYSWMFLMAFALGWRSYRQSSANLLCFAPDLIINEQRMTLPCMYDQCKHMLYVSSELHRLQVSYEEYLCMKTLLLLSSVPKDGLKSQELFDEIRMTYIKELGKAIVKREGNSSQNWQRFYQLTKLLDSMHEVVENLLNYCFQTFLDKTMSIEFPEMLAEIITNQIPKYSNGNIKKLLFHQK
How it was run: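 Cells were plated and rested 3-5 h at 37 C, compounds were added in titration and incubated 18 h, then CCF4 substrate was loaded for 2 h at RT before reading blue/green fluorescence. EC50 came from Hill-equation fitting.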

[2] = molecular target: Glucocorticoid receptor (Homo sapiens) (UniProt P04150); test: qHTS assay for small molecule antagonists of glucocorticoid receptor signaling (AID 588533; active = well fitted inhibition curve with a large enough effect in the signal ratio, with a control signal flat, not every such curve was filed as active; the % refers to the signal ratio; also: % is scaled to controls: 0 for no effect and ±100 for the full control effect)
How it was run: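 Antagonist-mode qHTS: compound titrations added to GRE-bla HeLa cells, then dexamethasone 2 nM final; 18 h, 37 C. CCF4 FRET fluorescence normalized to dexamethasone and DMSO; IC50 from Hill fit.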

[3] = molecular target: Peroxisome proliferator-activated receptor delta (Homo sapiens) (UniProt Q03181); test: qHTS assay for small molecule antagonists of peroxisome proliferator-activated receptor delta signaling (AID 588535; active = well fitted inhibition curve with a large enough effect in the signal ratio, with a control signal flat, not every such curve was filed as active; the % refers to the signal ratio)
Sequence of Peroxisome proliferator-activated receptor delta (Homo sapiens) (Q03181 whole entry, looked up): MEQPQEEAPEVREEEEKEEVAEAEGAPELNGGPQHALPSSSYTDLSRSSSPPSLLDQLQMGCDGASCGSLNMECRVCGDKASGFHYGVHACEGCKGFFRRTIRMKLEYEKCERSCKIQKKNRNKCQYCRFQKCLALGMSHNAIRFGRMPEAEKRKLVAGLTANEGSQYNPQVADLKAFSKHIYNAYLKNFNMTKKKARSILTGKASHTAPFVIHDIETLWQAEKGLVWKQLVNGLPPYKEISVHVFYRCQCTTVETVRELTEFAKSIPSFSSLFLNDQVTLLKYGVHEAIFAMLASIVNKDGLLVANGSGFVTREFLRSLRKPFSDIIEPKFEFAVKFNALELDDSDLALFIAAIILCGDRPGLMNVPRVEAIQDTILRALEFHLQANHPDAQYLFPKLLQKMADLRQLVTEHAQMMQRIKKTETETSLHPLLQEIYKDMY
How it was run: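 Fluorescence from CCF4-loaded GeneBLAzer PPAR-delta-UAS-bla HEK293T cells (2 hrs RT loading) quantified reporter inhibition after an 18 hr, 37 C compound exposure across a titration.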

[4] = molecular target: Peroxisome proliferator-activated receptor gamma (Homo sapiens) (UniProt P37231); test: qHTS assay for small molecule antagonists of peroxisome proliferator-activated receptor gamma signaling (AID 588537; active = well fitted inhibition curve with a large enough effect in the signal ratio, with a control signal flat, not every such curve was filed as active; the % refers to the signal ratio;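 also: reporter cells co-stimulated with 50 nM rosiglitazone agonist during compound treatment; % of control where 0% means no effect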)
Sequence of Peroxisome proliferator-activated receptor gamma (Homo sapiens) (P37231 whole entry, looked up): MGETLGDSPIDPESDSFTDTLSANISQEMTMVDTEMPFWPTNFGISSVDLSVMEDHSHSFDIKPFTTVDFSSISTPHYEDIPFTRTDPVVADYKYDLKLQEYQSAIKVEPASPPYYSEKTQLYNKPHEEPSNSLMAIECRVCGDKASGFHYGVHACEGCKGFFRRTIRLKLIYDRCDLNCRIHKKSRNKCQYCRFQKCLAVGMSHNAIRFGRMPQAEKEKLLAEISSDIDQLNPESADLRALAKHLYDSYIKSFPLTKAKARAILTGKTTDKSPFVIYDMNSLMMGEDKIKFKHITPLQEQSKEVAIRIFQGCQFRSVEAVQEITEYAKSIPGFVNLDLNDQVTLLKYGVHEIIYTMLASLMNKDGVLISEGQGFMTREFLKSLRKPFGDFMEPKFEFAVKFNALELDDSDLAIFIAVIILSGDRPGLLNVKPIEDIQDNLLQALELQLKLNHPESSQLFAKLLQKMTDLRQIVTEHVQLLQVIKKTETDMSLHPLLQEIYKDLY
How it was run: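 Fluorescence at 460 and 530 nm (405 nm excitation) reported beta-lactamase cleavage of CCF4 after 2 h room-temperature loading. HEK293 reporter cells in 1% charcoal/dextran-treated FBS had received compound and rosiglitazone for 16 h.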

[5] = molecular target: Vitamin D3 receptor (Homo sapiens) (UniProt P11473); test: qHTS assay for small molecule antagonists of vitamin D receptor signaling (AID 588541);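 also: receptor activated by calcitriol during compound treatment; series mostly up to about 77 µM; % is scaled to controls: 0 for no effect and ±100 for the full control effect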
Sequence of Vitamin D3 receptor (Homo sapiens) (P11473 whole entry, looked up): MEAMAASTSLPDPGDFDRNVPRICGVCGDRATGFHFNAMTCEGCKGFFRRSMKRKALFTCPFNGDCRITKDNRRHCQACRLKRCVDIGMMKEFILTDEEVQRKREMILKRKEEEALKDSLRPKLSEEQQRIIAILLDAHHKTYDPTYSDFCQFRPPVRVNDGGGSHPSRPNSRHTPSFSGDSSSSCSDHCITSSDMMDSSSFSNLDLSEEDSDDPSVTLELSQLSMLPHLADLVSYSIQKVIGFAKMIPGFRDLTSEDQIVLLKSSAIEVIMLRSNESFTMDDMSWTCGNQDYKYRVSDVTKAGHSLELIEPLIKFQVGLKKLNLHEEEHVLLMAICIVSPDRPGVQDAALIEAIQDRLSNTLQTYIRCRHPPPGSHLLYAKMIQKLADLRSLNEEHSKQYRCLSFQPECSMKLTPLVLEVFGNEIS
How it was run: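 VDR-UAS-bla HEK293T cells in 2% charcoal-stripped FBS were stimulated with 1-alpha,25-dihydroxyvitamin D3 (3 nM final) plus compound for 16 h at 37 C. The beta-lactamase CCF4 readout was normalized to 50 nM agonist and DMSO, and Hill fits gave IC50.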

[6] = qHTS assay for small molecule activators of the p53 signaling pathway (AID 651743; active = well fitted activation curve with a large enough effect in the signal ratio, not every such curve was filed as active; the % refers to the signal ratio; also: series mostly up to about 92 µM; % of control where 0% means no effect); conditions: HCT-116 p53RE-bla, beta-lactamase FRET ratio, 16 h; activation: active compounds read high
How it was run: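 Following 16 hours of compound exposure at 37 C, HCT-116 cells bearing the p53RE-bla reporter were loaded with LiveBLAzer B/G FRET substrate for 2 hours at room temperature and fluorescence intensity was recorded.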

[7] = molecular target: Bile acid receptor (Homo sapiens) (UniProt Q96RI1); test: qHTS assay for small molecule antagonists of farnesoid X receptor signaling (AID 588526); also: % is scaled to controls: 0 for no effect and ±100 for the full control effect
Sequence of Bile acid receptor (Homo sapiens) (Q96RI1 whole entry, looked up): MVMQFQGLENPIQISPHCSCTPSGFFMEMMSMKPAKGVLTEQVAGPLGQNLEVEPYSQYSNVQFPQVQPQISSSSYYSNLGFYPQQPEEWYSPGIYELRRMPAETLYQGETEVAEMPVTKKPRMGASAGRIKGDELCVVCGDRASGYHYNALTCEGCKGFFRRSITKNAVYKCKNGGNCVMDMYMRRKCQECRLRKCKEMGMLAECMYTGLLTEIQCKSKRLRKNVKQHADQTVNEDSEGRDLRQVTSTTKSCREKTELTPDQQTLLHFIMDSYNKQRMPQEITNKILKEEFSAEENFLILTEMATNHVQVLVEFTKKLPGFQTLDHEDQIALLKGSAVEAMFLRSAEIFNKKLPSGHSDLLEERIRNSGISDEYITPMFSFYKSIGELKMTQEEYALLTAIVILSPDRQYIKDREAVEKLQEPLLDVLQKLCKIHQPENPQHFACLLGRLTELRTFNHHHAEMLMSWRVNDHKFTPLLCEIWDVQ
How it was run: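 Antagonist mode: titrated compounds tested against chenodeoxycholic acid stimulation (normalized to 50 uM CDCA and DMSO) in GeneBLAzer HEK293T cells for 16 h. Beta-lactamase read by CCF4 fluorescence; IC50 from Hill fits.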

[8] = qHTS assay for small molecule agonists of the antioxidant response element (ARE) signaling pathway (AID 651741; active = well fitted activation curve with a large enough effect in the signal ratio; the % refers to the signal ratio; also: % of control where 0% means no effect)
How it was run: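 Stably integrated ARE-beta-lactamase reporter HepG2 cells; 16 h compound incubation, 37 C; LiveBLAzer FRET substrate 2 h at room temperature; fluorescence intensity.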

CC/C=C\CCOC(=O)c1ccccc1O
inactive: activation [1] -3.47% | Potency [2] | Potency [3] | Potency [4] | Potency [5] | activation [6] -5.63%

CC(C)O.CC(C)O.CC(C)O.CC(C)O.[Ti]
inactive: Potency [7] | Potency [3] | Potency [4] | Potency [5]

Nc1c(N=Nc2ccc(S(=O)(=O)CCOS(=O)(=O)O)cc2)c(S(=O)(=O)O)cc2cc(S(=O)(=O)O)c(N=Nc3ccc(S(=O)(=O)CCOS(=O)(=O)O)cc3)c(O)c12
inactive: Potency [7] | Potency [3] | Potency [5] | activation [6] -4.94%

CC(C)c1ccc(C(C)C)cc1
inactive: Potency [7] | activation [1] 1.07% | Potency [2] | Potency [8] | activation [6] -6.39%

C[Si]1(C)O[Si](C)(C)O[Si](C)(C)O[Si](C)(C)O[Si](C)(C)O1
inactive: activation [1] 5.87% | Potency [2] | Potency [4] | Potency [8] | activation [6] 1.25%

CCCCOCCOCCOC(C)=O
inactive: activation [1] -1.04% | Potency [2] | Potency [5] | Potency [8] | activation [6] -0.502%

O=C(O)C(c1ccc(Cl)cc1)c1ccc(Cl)cc1
inactive: Potency [7] | Potency [3]

CCCCN(CCCC)CCCC
inactive: Potency [7] | activation [1] 8.81% | Potency [2] | Potency [5] | Potency [8]

CC1=CC2C3CC(C=C3C)C2C1 (stereo unspecified)
inactive: activation [1] 1.22% | Potency [2] | Potency [3] | Potency [4] | Potency [5]

c1ccc(-c2ccc(-c3ccccc3)cc2)cc1
inactive: activation [1] -0.857% | Potency [2] | Potency [3] | Potency [4]

CCCCOCC(C)OCC(C)O (stereo unspecified)
inactive: Potency [7] | Potency [4] | Potency [5]

c1ccc2c(c1)Cc1ccccc1-2
inactive: Potency [7] | Potency [2] | Potency [4] | Potency [5] | activation [6] 2.83%

CCCCCCCCCCO
inactive: Potency [7] | Potency [2] | Potency [4] | Potency [5] | Potency [8] | activation [6] 1.66% and 2.49%

CC(C)c1cccc(C(C)C)c1
inactive: Potency [7] | Potency [3]

CCCCNS(=O)(=O)c1ccccc1
inactive: Potency [7] | Potency [2] | Potency [4] | Potency [5] | activation [6] 0.183%

O=C(Cl)c1cc(Cl)cc(Cl)c1
inactive: activation [1] -2.63% | Potency [2] | Potency [3] | Potency [4] | Potency [5] | activation [6] -0.691%

CCOC(=O)CC(O)(CC(=O)OCC)C(=O)OCC
inactive: activation [1] -0.518% | Potency [2] | Potency [5] | Potency [8] | activation [6] -0.036%

CC(C)OC(=O)c1ccccc1C(=O)OC(C)C
inactive: Potency [7] | Potency [2] | Potency [4] | Potency [5]

CCCC/C=C/CCCCO
inactive: activation [1] -4.1% | Potency [2] | Potency [4] | Potency [8]

OC1CCC(C2CCCCC2)CC1 (stereo unspecified)
inactive: Potency [7] | Potency [2] | Potency [3] | Potency [4] | Potency [5] | Potency [8] | activation [6] 3.92%

Cc1ccc(S(=O)(=O)N=C=O)cc1
inactive: activation [1] 20.2% | Potency [2] | Potency [3] | Potency [4] | Potency [5] | Potency [8] | activation [6] -3.48%

NNS(=O)(=O)c1ccc(Oc2ccc(S(=O)(=O)NN)cc2)cc1
inactive: Potency [7] | Potency [3] | Potency [5]

CC(C)(C)C1CCC(O)CC1 (stereo unspecified)
inactive: activation [1] -9.45% | Potency [2] | Potency [3] | Potency [4] | Potency [5] | Potency [8] | activation [6] -3.97%

CCCCOC(=O)/C=C\C(=O)OCCCC
inactive: Potency [7] | activation [1] -13.3% | Potency [2] | Potency [5]

OC1CCCCCCCCCCC1
inactive: activation [1] -19.4% | Potency [2] | Potency [3] | Potency [4] | Potency [8] | activation [6] 4.17%

C[N+](C)(C)CC(O)CCl (stereo unspecified)
inactive: activation [1] -7.46% | Potency [2] | Potency [3] | Potency [4] | Potency [5]

C/C(=C\C(C)CC(C)CC(C)C)C1CC(=O)OC1=O (stereo unspecified)
inactive: activation [1] -4.02% | Potency [3] | Potency [5] | activation [6] -3.07%

CC(=O)/C=C/C1C(C)=CCCC1(C)C (stereo unspecified)
inactive: Potency [7] | Potency [3] | Potency [4] | Potency [5] | activation [6] -1.49%

O=C(OCCOCCOC(=O)c1ccccc1)c1ccccc1
inactive: Potency [7] | activation [1] -2.84% | Potency [3] | Potency [4] | Potency [5] | activation [6] 0.877%

O=[N+]([O-])c1ccc2c(c1)Cc1ccccc1-2
inactive: activation [1] -0.149% | Potency [2] | Potency [3] | Potency [4] | activation [6] 4.31%

CCCCCCCCCCCO
inactive: Potency [7] | Potency [3] | Potency [5] | activation [6] 1.01%

CC(C)CCCCCOC(=O)CS
inactive: activation [1] 5.28% | Potency [2] | Potency [4] | Potency [8]

C=CCCCCCCCCC=O
inactive: activation [1] 4.91% | Potency [4] | Potency [5]

OCCOCCOCCOCCO
inactive: activation [1] -2.94% | Potency [2] | Potency [3] | Potency [5] | Potency [8] | activation [6] 0.49%

OCC(CO)(CO)COCC(CO)(CO)CO
inactive: Potency [7] | Potency [4] | Potency [5] | Potency [8] | activation [6] -2.73%
